system: VDR:RXRa (NR concentration 270 nM, RXRa partner concentration 90 nM); test: PBM binding z-score (relative to random genomic background probes); higher = stronger binding; sequences stand for … in GC…GCGATTGACAGCGTAGAATGAAGG
Method: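 Protein-binding microarray (Agilent 4x180K custom design, double-stranded 60-nt probes: 5' GC cap, 34-nt variable region, 24-nt constant primer region; full probe sequence given). Purified or IVT nuclear receptor:RXRα heterodimers (3:1 NR:RXRα, mostly 270:90 nM) or homodimers were incubated for 1 h in PBS with 2% milk and no ligand, then detected with Alexa488 antibodies. Fluorescence from o1-orientation probes (~5 replicates averaged) was converted to z-scores against 500 random hg19 background probes. Variable regions are seed direct-repeat (DR0–DR5) sites, all their single-nucleotide variants and half-site ablations.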

| Sequence | PBM binding z-score |
| --- | --- |
| TAGCCTAGGTGAGATCGGGCCAGTATACGCTATA | -0.592 |
| CCTAGTTGGTCAGGAGGTCACTCACCGGATATGA | 3.4 |
| TCTCGTAGATCAACAGGAGGTTAAGAAAGATCGA | 0.875 |
| CAGCCTAGGTCAGGGCCATTATAGGAGGAACGTT | 0.399 |
| CTCGAAAGGTCGTGCTCTGGTGAGTATACCAAAC | 3.19 |
| AGAATGAGGTTAAGATAAGGGAAACAGAATACAT | 1.62 |
| TCTTGTAGATCAATAGCGGTTAAGAAAGTGCGCT | 0.46 |
| TCATATAGGTAAACAGGTGAACGTCCGTAAGTTA | 1.19 |
| CCTTACGGGTCACTCGAGGTTATAGCATCGGAGT | 5.11 |
| CCTACTGGGCCATTCAGAGGTCGTTGATCATATG | 1.49 |
| CCTTACGGTTCACGAGGTTATAGCACGACGAGCG | 4.12 |
| GCTTGTAGATCAAGGTTATGAAAGACTAAGCTAA | 0.325 |
| TCTTGTAGATCAAGCAGGTTAAGACAGCCTGAGT | 0.279 |
| ATATGTAGGTTATCGGGTCATTTAGTTTGCGCAT | 4.24 |
| CAAACTAGGTCACGAAAGCTCAAAGTCGAATGAC | 2.37 |
| ATACCAAGGTGATCGTGAGATCGTTGATACTAAC | 0.19 |
| TCTTGTAGATCAATCGAGGTTAAGAAAGTGCGCT | 1.75 |
| TAGCCTAGGTCAGCTCGGGCCAGTATACGCTATA | 0.763 |
| TCATATAGGTAAACAGCTGAAAGTCCGTAAGTTA | 1.06 |
| CCTAGTTGGTCAAGGCCACACACGCTATAGGTAC | 0.31 |

| Sequence | PBM binding z-score |
| --- | --- |
| CCGACTGGGGCAAAGGTTACCATCCTCAGTACGA | 1.37 |
| CCTACTGAGCCAAGGTCATTGATCAGTCAAAGCA | 3.63 |
| ACTCGGAGGACAAAGGTTAGAGCTACGCCAGTGA | 0.555 |
| GGAACGTGGGCAAGTTGATAGCAGAGTTTGATGG | -0.629 |
| CGTCCAAGGTCAATGCTAGGTCAGTGACAGCATT | 4.87 |
| CCTACCGGGCCACGAAAGGTCATTGATTCAGTGA | 4.1 |
| ATCTCTAGGTAAAGATAATTCAGTGAATGCAAAT | 0.0441 |
| GCTAGTTGGTCAGTAAAAGGTAACACACCGGTCG | 0.0911 |
| GGAACGAGGGCAAGTTGATAGCTGAGTTTGATGG | 0.643 |
| AGAATGAGGTTAAGATCGGGGAAACAGAATACAT | 1.18 |
| CGAATTAGGTCATCCAGGACAGTGAATACATTGA | 5.04 |
| CCTACTGGGGCAAAGGTTACCATACTCAGTACGA | 1.86 |
| CGTCCAAGGTTAGAGAGGTCAGTGAATGCCGAGT | 5.7 |
| CCTATTAGTTGACCATAAGGGCAACTGAAGCTCG | 1.08 |
| ATCGAAAGGTCGACGAGGTGAGCATACACCGTTT | 5.07 |
| TCTTATAGGTAAACAGGTGAAAGTCCGTAAGTTA | 1.17 |
| TAGAGTAGGTTAGGGGCATTCAGAATGGCGTCGA | 1.06 |
| ACAGAAAGGTGAGTGAAGGTAACTCAGCTGGACG | 0.368 |
| ATATCTAGGTTACATCCGGGTCATTCAGGCTATG | 4.23 |
| GCTAGTTGGTCAGTAAAAGGTCACACAACGGTCG | 4.19 |

Source: the supplement of paper PMC6555819
